Records with an inconclusive call do not appear. Entries that show only a call come without a potency. The source made the active and inactive calls. Calls come from the whole dose curve; as a rule, active = well fitted curve in the direction sought with a large enough effect; inconclusive = small, poorly fitted or top-dose-only effect, or another doubt; inactive = no such curve, though single readings can be large; an effect the other way counts as inactive or inconclusive.
Key:
[1] = qHTS of pediatric cancer cell lines to identify multiple opportunities for drug repurposing: Confirmatory screen for NB1643 cells (AID 1347109); note: nearly all actives have a fitted effect of over 45% in size
In short: (§1)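 Cells (500-1,000/well) rested 5 h, then received compounds for 48 h; metabolically active cells were measured by CellTiter-Glo luminescence. Final concentrations spanned up to 46 µM (MIPE, 11-point) or 0.59 nM-46 µM (NPC, 8-point) in primary screens, 11-point in follow-ups.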

[2] = qHTS of pediatric cancer cell lines to identify multiple opportunities for drug repurposing: Confirmatory screen for A673 cells (AID 1347110);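 note: cells exposed to compound for 48 h before the viability read; nearly all actives have a fitted effect of over 65% in size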
In short: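 Concentration-response curves came straight from titrations: 11 points (0.78 nM to 46 µM) for MIPE and several concentrations (0.59 nM to 46 µM) for NPC in primary, 11 points in follow-up. Readout: ATP luminescence at 48 h.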

[3] = qHTS of pediatric cancer cell lines to identify multiple opportunities for drug repurposing: Confirmatory screen for SK-N-MC cells (AID 1347111);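 note: cells exposed to compound for 48 h before the readout; nearly all actives have a fitted effect of over 70% in size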
In short: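 Seed 500-1,000 cells/well; rest 5 h at 37 degrees C. Pin-transfer compounds, 11-point titration. Incubate 48 h. Add CellTiter-Glo, 15 min RT, read luminescence.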

[4] = qHTS of pediatric cancer cell lines to identify multiple opportunities for drug repurposing: Confirmatory screen for DAOY cells (AID 1347114); note: nearly all actives have a fitted effect of over 65% in size
In short: (§2)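 Viability measured as metabolically active cells via CellTiter-Glo luminescence following 48 hours of compound exposure, 11-point dilutions in confirmatory testing. 500-1,000 cells/well plated 5 hours before dosing; controls were DMSO and 2.3 µM bortezomib.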

[5] = qHTS of pediatric cancer cell lines to identify multiple opportunities for drug repurposing: Confirmatory screen for BT-37 cells (AID 1347117); note: nearly all actives have a fitted effect of over 55% in size
In short: as §1

[6] = qHTS of pediatric cancer cell lines to identify multiple opportunities for drug repurposing: Confirmatory screen for TC32 cells (AID 1347118);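 note: cells exposed to compound for 48 h before the read; nearly all actives have a fitted effect of over 65% in size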
In short: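 Measured quantity: luminescence from CellTiter-Glo, reflecting metabolically active TC32 cells following 48 h of compound. Curves came straight from multi-point titrations, with 8 or 11 points in primary and 11 in confirmatory screening.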

[7] = qHTS of pediatric cancer cell lines to identify multiple opportunities for drug repurposing: Confirmatory screen for LAN-5 cells (AID 1347113); note: nearly all actives have a fitted effect of over 65% in size
In short: as §1

[8] = qHTS of pediatric cancer cell lines to identify multiple opportunities for drug repurposing: Confirmatory screen for BT-12 cells (AID 1347112);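 note: viability read after 48 h of compound exposure; nearly all actives have a fitted effect of over 55% in size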
In short: as §1

[9] = qHTS of pediatric cancer cell lines to identify multiple opportunities for drug repurposing: Confirmatory screen for NB-EBc1 cells (AID 1347115);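 note: cells exposed to compound for 48 h before the viability read; nearly all actives have a fitted effect of over 45% in size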
In short: as §1

[10] = qHTS of pediatric cancer cell lines to identify multiple opportunities for drug repurposing: Confirmatory screen for SJ-GBM2 cells (AID 1347116); note: nearly all actives have a fitted effect of over 60% in size
In short: as §2
Potency is the fitted concentration of half-maximal effect.

Compound	Potency [1]	Potency [2]	Potency [3]	Potency [4]	Potency [5]	Potency [6]	Potency [7]	Potency [8]	Potency [9]	Potency [10]
C[C@@]1(c2cc(-c3cncnc3)c(F)cc2F)CCSC(N)=N1	20.8 µM (active)	inactive	7.37 µM (active)	inactive	11.7 µM (active)	8.27 µM (active)				
CCOC(=O)[C@H](CCc1ccccc1)N[C@@H](C)C(=O)N1CCCC1C(=O)O (stereo partly specified)	7.37 µM (active)	4.14 µM (active)	14.7 µM (active)	inactive		7.37 µM (active)	9.27 µM (active)			
CC1=C(CC(=O)O)c2cc(F)ccc2C1=Cc1ccc(S(C)=O)cc1 (stereo unspecified)	inactive	inactive	inactive	inactive	inactive	inactive	inactive	inactive	inactive	
Nc1ncnc2c1ncn2[C@@H]1O[C@H](CO)[C@@H](O)[C@@H]1O	14.7 µM (active)	inactive	8.27 µM (active)	inactive	14.7 µM (active)	7.37 µM (active)	13.1 µM (active)			
NC(N)=Nc1nc(CSCCC(N)=NS(N)(=O)=O)cs1	inactive	inactive	inactive	inactive	inactive	inactive	inactive	inactive	inactive	
Cc1ccc(C(=O)N(CCCN)[C@@H](c2nc3cc(Cl)ccc3c(=O)n2Cc2ccccc2)C(C)C)cc1		0.0076 µM (active)	0.024 µM (active)	0.012 µM (active)	0.0537 µM (active)	0.0479 µM (active)		0.759 µM (active)		
CO[C@H]1/C=C\O[C@@]2(C)Oc3c(C)c(O)c4c(O)c(c5c(nc6cc(C)ccn65)c4c3C2=O)NC(=O)C(C)=CC=C[C@H](C)[C@H](O)[C@@H](C)[C@@H](O)[C@@H](C)[C@H](OC(C)=O)[C@H]1C	inactive	inactive		inactive	inactive		inactive	inactive	inactive	inactive
COc1ccc2c(c1)c(C1=C(c3c[nH]c4ccccc34)C(=O)NC1=O)cn2CCCN(C)C	20.8 µM (active)		8.27 µM (active)	23.3 µM (active)	23.3 µM (active)	23.3 µM (active)	16.5 µM (active)			
COc1cc2c(cc1OC)[C@@H]1Cc3ccc(OC)c(OC)c3CN1CC2		inactive								
CC1=C[C@@H]2[C@@H]([C@@H](O)C[C@@]3(C)[C@H]2C[C@@H](C)[C@]3(O)C(=O)CO)[C@@]2(C)Cc3cnn(-c4ccccc4)c3C=C12		23.3 µM (active)	9.27 µM (active)	inactive		10.4 µM (active)		inactive		
OCCn1cc(-c2ccc3c(c2)CCC3=NO)c(-c2ccncc2)n1	inactive			inactive	inactive	inactive		inactive	inactive	
C[C@@H]1C[C@H]2[C@@H]3CCC4=CC(=O)C=C[C@]4(C)[C@@]3(F)[C@@H](O)C[C@]2(C)[C@@]1(O)C(=O)CO	inactive	inactive		inactive	inactive		inactive	inactive	inactive	
CCC(=O)OCC(=O)[C@@]1(OC(=O)CC)[C@@H](C)C[C@@H]2[C@H]3CCC4=CC(=O)C=C[C@]4(C)[C@@]3(F)[C@@H](O)C[C@@]21C	inactive		inactive		inactive		inactive	inactive		inactive
CC(C)C[C@@H](C(=O)N[C@H](C(=O)OC1CCCC1)c1ccccc1)[C@H](O)C(=O)NO	20.8 µM (active)		20.8 µM (active)	18.5 µM (active)		23.3 µM (active)		inactive	inactive	
Cc1cc(CS(=O)(=O)c2ccccc2)cc(OCc2ccc(CN3CCC[C@H]3CO)cc2)c1	inactive								inactive	inactive
Cc1cccc(-c2[nH]c(C(C)(C)C)nc2-c2ccc3c(c2)OCO3)n1		13.1 µM (active)	7.37 µM (active)		8.27 µM (active)	7.37 µM (active)	2.61 µM (active)	11.7 µM (active)		

Compound	Potency [1]	Potency [2]	Potency [3]	Potency [4]	Potency [5]	Potency [6]	Potency [7]	Potency [8]	Potency [9]	Potency [10]
CCN(CCO)CCCOc1ccc2c(Nc3cc(CC(=O)Nc4cccc(F)c4)[nH]n3)ncnc2c1		10.4 µM (active)	0.104 µM (active)	inactive		0.0414 µM (active)		inactive	inactive	inactive
COc1cc(CNC(=O)CCCCC=CC(C)C)ccc1O	inactive			inactive	inactive	3.29 µM (active)	inactive	inactive	inactive	
O=C1Nc2ccc(I)cc2C1=Cc1cc(Br)c(O)c(Br)c1		11.7 µM (active)	inactive	inactive	inactive			inactive	inactive	inactive
CCC(C)SSc1ncc[nH]1 (stereo unspecified)	18.5 µM (active)		8.27 µM (active)			13.1 µM (active)	13.1 µM (active)	23.3 µM (active)		
CO[C@H]1/C=C\O[C@@]2(C)Oc3c(C)c(O)c4c(O)c(c(C=NN5CCN(C6CCCC6)CC5)c(O)c4c3C2=O)NC(=O)C(C)=CC=C[C@H](C)[C@H](O)[C@@H](C)[C@@H](O)[C@@H](C)[C@H](OC(C)=O)[C@H]1C	23.3 µM (active)		20.8 µM (active)		26.1 µM (active)	20.8 µM (active)	inactive			inactive
CC(C)CN(C[C@H](O)[C@H](Cc1ccccc1)NC(=O)O[C@H]1CCOC1)S(=O)(=O)c1ccc(N)cc1	inactive			inactive	inactive		inactive	inactive		inactive
C[C@@]1(C(=O)Nc2ccc(F)nc2)CCCN1c1nc(Nc2cc(C3CC3)[nH]n2)c2cccn2n1	0.293 µM (active)	0.465 µM (active)			2.93 µM (active)	0.233 µM (active)	0.147 µM (active)		1.47 µM (active)	
CCC[C@H](N[C@@H](C)C(=O)N1[C@@H]2CCCC[C@H]2C[C@H]1C(=O)O)C(=O)OCC	inactive		inactive	inactive	inactive	inactive	inactive	inactive	inactive	inactive
O=C(CC12CC3CC(CC(C3)C1)C2)Nc1cccc2nc(NCCNCCO)ccc12	inactive		23.3 µM (active)			18.5 µM (active)	inactive		inactive	
Cc1c(C(=O)Nc2ccc(N3C[C@@H](C)O[C@@H](C)C3)nc2)cccc1-c1ccc(OC(F)(F)F)cc1	inactive						inactive		inactive	inactive
Cc1ccccc1-n1c(Cn2nc(-c3cccc(O)c3)c3c(N)ncnc32)nc2cccc(C)c2c1=O	inactive	7.37 µM (active)				inactive	inactive	inactive		
CCCCn1c(=O)n(Cc2ccccc2F)c(=O)c2[nH]c(Cc3ccc(NC(C)=O)cc3)nc21	inactive				inactive		inactive	inactive	inactive	11.7 µM (active)
CCCC1OC2C[C@@H]3[C@H]4CCC5=CC(=O)C=C[C@]5(C)[C@H]4C(O)C[C@]3(C)[C@]2(C(=O)CO)O1 (stereo partly specified)		inactive	26.1 µM (active)					inactive	inactive	1.47 µM (active)
CC1CNc2c(cccc2S(=O)(=O)N[C@@H](CCCN=C(N)N)C(=O)N2CC[C@@H](C)C[C@@H]2C(=O)O)C1 (stereo partly specified)		inactive	20.8 µM (active)	inactive	inactive			inactive	inactive	
COC1CCC(C(=O)c2ccc3nc4c(cc3c2)CCCO4)CC1 (stereo unspecified)	inactive		inactive	23.3 µM (active)	inactive		inactive	inactive	inactive	inactive
CCC[C@H](Nc1nc(-c2ccc(NC(=O)NCC)c(OC)c2)ncc1C)c1cccnc1	0.165 µM (active)	0.233 µM (active)		0.0827 µM (active)	0.329 µM (active)	0.117 µM (active)	0.414 µM (active)		0.329 µM (active)	
